From PubChem
RECQ1 inh-1: inhibitors of human RECQ1 DNA helicase | Potency, µM (titrated, usually from 57.3 µM), inactives show at the highest dose activity, negative = inhibition, usual class: inhibitors | RECQ1 DNA unwinding, red fluorescence kinetic read | hit rate 0.54% among 240,000 | AID 2549 | P46063;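 further: plate controls were vehicle for no effect and no enzyme for full effect; nearly all actives have a fitted effect of over 30% in size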
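RECQ1T1 50 nM; forked duplex (20 bp + 30-nt ss tails) 200 nM, ATP 2 mM final; pH 8.0, 2 mM MgCl2, 2.5 ug/ml poly(dI-dC); 15 min compound preincubation; discontinuous kinetic read over 2 h at RT.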
BLM inh-1: inhibitors of human Bloom syndrome helicase BLM | recombinant BLM DNA unwinding, fluorescence dequenching | P54132 | Potency, µM (titrated, usually from 56.1 µM), for the others: at the highest dose activity change, negative = inhibition, most hits filed as inhibitors | AID 2528 | hit rate 0.2% among 350,000;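 further: plate controls were vehicle for no effect and no enzyme for full effect; nearly all actives have a fitted effect of over 35% in size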
APE1 inh-1: APE1 (human) endonuclease inhibition | recombinant APE1, TAMRA/BHQ-2 abasic DNA cleavage fluorescence | Potency, µM (top dose mostly 65.8 µM), without a hit: top-dose activity change, negative = inhibition, hits mostly inhibitors | P27695 | hit rate 0.35% among 350,000;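 further: plate controls were vehicle for no effect and reference inhibitor for full effect; nearly all actives have a fitted effect of over 55% in size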
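Activity was derived from the fluorescence gain between first and third kinetic reads (60 s intervals, ex 525/em 598 nm) after 50 nM THF-abasic TAMRA/BHQ-2 duplex was added to 0.75 nM APE1 preincubated 15 min with compound.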
KDM4E inh: inhibitors of human JMJD2E histone demethylase; B2RXH2; JMJD2E catalytic domain, FDH-coupled NADH fluorescence (FDH is formaldehyde dehydrogenase); Potency, µM (series often up to 57.1 µM), for the others: at the top dose activity change, negative = inhibition, hits mostly inhibitors; hit rate 1.6% among 230,000; AID 2147; active means well fitted inhibition curve with a large enough effect, not every such curve was filed as active; inconclusive means small, poorly fitted or top-dose-only effect, or another doubt; inactive means no such curve, though single readings can be large or run the other way;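 further: 0% = wells with enzyme and -100% = buffer wells without enzyme; nearly all actives have a fitted effect of over 50% in size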
L3MBTL1 block: blocks human L3MBTL1; Q9Y468; AlphaScreen L3MBTL1–H3K9me1 peptide binding; Potency, µM (top dose mostly 57.1 µM), inactives show at the highest dose activity, negative = inhibition, actives largely listed as inhibitors; hit rate 0.66% among 230,000; further: nearly all actives have a fitted effect of over 60% in size
Target sequence (Q9Y468 whole entry, looked up): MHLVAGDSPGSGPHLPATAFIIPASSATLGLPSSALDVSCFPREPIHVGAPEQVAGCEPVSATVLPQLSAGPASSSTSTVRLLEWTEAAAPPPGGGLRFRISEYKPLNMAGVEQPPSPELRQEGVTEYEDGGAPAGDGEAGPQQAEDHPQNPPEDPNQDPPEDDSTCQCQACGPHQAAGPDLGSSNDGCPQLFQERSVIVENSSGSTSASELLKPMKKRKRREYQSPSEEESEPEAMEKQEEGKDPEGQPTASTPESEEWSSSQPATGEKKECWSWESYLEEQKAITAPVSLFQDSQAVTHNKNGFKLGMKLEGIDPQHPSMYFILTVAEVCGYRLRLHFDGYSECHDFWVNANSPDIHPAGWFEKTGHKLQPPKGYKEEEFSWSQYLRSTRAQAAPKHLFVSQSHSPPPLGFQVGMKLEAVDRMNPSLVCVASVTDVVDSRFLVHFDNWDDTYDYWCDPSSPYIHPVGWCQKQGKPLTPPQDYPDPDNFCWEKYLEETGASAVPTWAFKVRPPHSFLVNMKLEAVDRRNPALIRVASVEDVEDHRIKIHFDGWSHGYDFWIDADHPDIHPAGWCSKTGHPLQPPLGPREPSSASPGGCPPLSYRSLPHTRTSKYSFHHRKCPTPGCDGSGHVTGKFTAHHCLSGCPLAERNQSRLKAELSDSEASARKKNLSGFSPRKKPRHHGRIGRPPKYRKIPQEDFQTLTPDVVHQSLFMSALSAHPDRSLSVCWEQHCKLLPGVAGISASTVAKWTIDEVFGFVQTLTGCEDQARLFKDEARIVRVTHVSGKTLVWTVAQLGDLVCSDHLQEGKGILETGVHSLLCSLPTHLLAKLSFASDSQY
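L3MBTL1 50 nM + b-AHA-H3(1-15)K9me1 75 nM, 30 min RT; compound added, 30 min RT; streptavidin donor/Ni-chelate acceptor beads 10 ug/mL each final, 30 min RT dark; AlphaScreen read.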
DNA dye displace: counter-screen for APE1 inhibitors: DNA dye displacement | shares compounds with APE1 inh-1 | DNA fluorescent dye displacement counterscreen, fluorescence | Potency, µM (highest dose often 28.5 µM), without a hit: at the top dose activity change, negative = inhibition, usual class: inhibitors | hit rate 7% among 480 | AID 2564;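 further: loss of thiazole orange fluorescence as the dye is displaced from duplex DNA; 0% = ThO with dsDNA and no compound and -100% = ThO without dsDNA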
Endo IV inh: counter-screen for APE1 inhibitors: inhibitors of E. coli endonuclease IV | E. coli Endo IV, fluorogenic AP-site DNA cleavage | AID 2565 | shares compounds with APE1 inh-1 | hit rate 4% among 560 | Potency, µM (series often up to 27.1 µM), for inactives: at the highest dose activity change, negative = inhibition, usual class: inhibitors;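 further: plate controls were uninhibited enzyme wells for no effect and no enzyme buffer wells for full effect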
APE1 inh-2: APE1 (human) endonuclease inhibition, confirmation; AID 2572; shares compounds with APE1 inh-1; hit rate 44% among 750; Potency, µM (top dose mostly 57.1 µM), without a hit: top-dose activity change, negative = inhibition, actives largely listed as inhibitors; purified APE1, fluorogenic abasic-site DNA cleavage; further: nearly all actives have a fitted effect of over 30% in size
APE1 FP: APE1 (human) DNA binding inhibition, fluorescence polarization; shares compounds with APE1 inh-1; AID 2573; Potency, µM (highest dose often 28.5 µM), for the others: at the highest dose activity, negative = inhibition, most hits filed as inhibitors; APE1 binding to TAMRA-labelled double-stranded DNA, fluorescence polarization displacement; hit rate 7% among 480
BLM inh-2: confirmation of inhibitors of human Bloom syndrome helicase BLM. Potency, µM, for inactives: max response, negative = inhibition, most hits filed as inhibitors. AID 2585. shares compounds with BLM inh-1. hit rate 40% among 220. BLM DNA unwinding, fluorescence quenching, biochemical;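 further: strand separation dequenches TAMRA so unwinding raises red fluorescence; series mostly up to about 69 µM; nearly all actives have a fitted effect of over 45% in size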
RECQ1 inh conf: confirmation of human RECQ1 helicase inhibitors | shares compounds with RECQ1 inh-1 | RECQ1 helicase DNA unwinding, fluorescence | Potency, µM (top dose mostly 229 µM), without a hit: top-dose activity change, negative = inhibition, usual class: inhibitors | hit rate 28% among 610 | AID 2708; further: nearly all actives have a fitted effect of over 45% in size
RECQ1 ADP FP: displaces ADP in a fluorescence polarization counter-screen for RECQ1 hits | shares compounds with RECQ1 inh-1 | ADP fluorescence polarization displacement counterscreen | Potency, µM (top dose mostly 228 µM), without a hit: top-dose activity change, negative = inhibition, most hits filed as inhibitors | hit rate 27% among 530 | AID 2711; further: nearly all actives have a fitted effect of over 45% in size
RECQ1 inh-2: blocks human RECQ1 DNA unwinding. shares compounds with RECQ1 inh-1. recombinant RECQ1 DNA unwinding, red fluorescence. Potency, µM (doses to about 119 µM), inactives show at the top dose activity, negative = inhibition, usual class: inhibitors. hit rate 15% among 1,100; further: nearly all actives have a fitted effect of over 50% in size
Active calls of the source: *; i = inactive; ? = inconclusive; . = no result shown; ! = repeats disagree; [ ] = dose if it differs, or a comment. This excerpt belongs to a sample that is enriched for hits. Unless noted, the call rests on the fitted dose curve; in most records, active means well fitted curve in the direction sought with a large enough effect; inconclusive means small, poorly fitted or top-dose-only effect, or another doubt; inactive means no such curve, though single readings can be large; an effect the other way counts as inactive or inconclusive. Unless noted, on the % scale 0 is the no-effect control and ±100 the full control effect; potency means the concentration at half of the fitted maximal effect.

SMILES	RECQ1 inh-1	BLM inh-1	APE1 inh-1	KDM4E inh	L3MBTL1 block	DNA dye displace	Endo IV inh	APE1 inh-2	APE1 FP	RECQ1 inh conf	RECQ1 ADP FP	RECQ1 inh-2	others
O=C1c2ccccc2-c2onc3ccc(NCc4ccco4)c1c23	20µM*	-22%	?	-9%	-3%	.	.	14µM*	.	.	.	40µM*
O=C(N=c1ccn(-c2nc3ccccc3nc2NS(=O)(=O)c2ccc(Cl)cc2)cc1)c1cccs1	?	-10%	-9%	?	.	.	.	.	.	.	.	-23%
Cc1ccc(/C=C2/C(=O)c3ccc(C(=O)O)cc3C2=O)o1	7.1µM*	75%	8.9µM*	-23%	1.6µM*	.	.	?	.	24%[114 µM]	45µM*	.
O=[N+]([O-])c1cc(/C=N\Nc2nc(-c3ccccc3)cs2)ccc1O	?	-12%	8%	-8%	.	.	.	.	.	.	.	.
O=C(Nc1nc(-c2ccco2)c(-c2ccco2)s1)C1CC(=O)N(c2ccc3c(c2)OCCO3)C1 (centres undefined)	7.9µM*	14µM*	2.5µM*	?	?	11µM*	8%	?	-3%	28µM*	40µM*	?
CC(=O)OCCNc1cc(SCc2ccco2)c2nonc2c1[N+](=O)[O-]	7.1µM*	-19%	13µM*	?	-7%	-8%	-3%	14µM*	-6%	20%[114 µM]	.	-23%
O=C(O)c1ccc(N2C(=O)c3cccc4c(C(=O)O)ccc(c34)C2=O)cc1	?	-8%	13µM*	28µM*	3.5µM*	-4%	5%	?	-95%	.	.	?
Cc1ccc(S(=O)(=O)NCCCCCC(=O)NC(C)(C)CO)cc1	-7%	-1%	-2%	6%	2%	.	.	.	.	.	.	.
Cc1ccc2c(=O)c3ccccc3n(CCCN)c2c1C	32µM*!	29%	4.5µM*!	.	.	14µM*	-91%[57.1 µM]	8.9µM*	-80%[57.1 µM]	.	.	18µM*
CC(=O)NC1=NN(C(C)=O)C(C)(c2ccccc2)S1 (centres undefined)	40µM*	?	2.8µM*	-6%	32µM*	5%	-4%	1.4µM*	-6%	.	.	-2%
COc1ccc(OC)c([C@@H]2Nc3ccc(C(=O)O)cc3[C@@H]3C=CC[C@@H]32)c1	.	4%	.	.	.	.	.	.	.	.	.	.
C=CCn1c(COc2ccc(F)cc2)nnc1SCC(=O)NC(=O)NCc1ccco1	?	-29%	?	3%	?	.	.	.	.	.	.	?
O=C(O)CC[C@@H](C(=O)O)N1C(=O)c2ccccc2C1=O	-5%	0%	?	?	.	-4%	6%	?	-2%	.	.	.
CCCCN(C)CCCNC(=O)c1cc(-c2cccnc2)nc2ccccc12	.	-8%	30%	.	.	.	.	.	.	.	.	.
COC(=O)Nc1ccc(S(=O)(=O)N2CCCC(C(=O)Nc3cccnc3)C2)cc1 (centres undefined)	-3%	1%	0%	-1%	.	.	.	.	.	9%	10%	.
CC1CCCC(C)N1C(=O)COC(=O)c1ccc(Br)o1 (centres undefined)	.	.	-4%	.	4%	.	.	.	.	.	.	.
CC[n+]1c(/C=C/N(C)c2ccccc2)oc2ccc(Cl)cc21	-2%	-2%	0%	-4%	-15%	.	.	.	.	.	.	.
Nc1ccc2c(c1Cl)C(=O)c1ccc(N)c(Cl)c1C2=O	?	14µM*	8.9µM*	-28%	?	6.3µM*	?	14µM*	?	.	.	?
O=C1CCCC2=C1C(c1ccco1)Nc1ccc3ccccc3c12 (centres undefined)	10µM*	-28%	14µM*	?	3.2µM*	-9%	4%	4µM*	?	25µM*	50µM*	16µM*
CC(=O)Nc1ccc(S(=O)(=O)/N=C2\SCCN2S(=O)(=O)c2ccc(NC(C)=O)cc2)cc1	?	4%	?	-17%	-67%	.	.	.	.	.	.	-11%
COc1ccc(C(CC(=O)N2CCCC(C)C2)c2c(OC)cc(OC)c3c(-c4ccccc4)cc(=O)oc23)cc1 (centres undefined)	i	-29%	?	?	.	.	.	.	.	.	.	.
COc1cc2c(ccc3cc(OC)c(OC)c(O)c32)cc1O	11µM*	25µM*	0.71µM*	?	.	?	?	0.63µM*	?	40µM*	50µM*	.
Cc1cccc(N2CCN(C(=O)Cc3ccc(-n4c(=O)[nH]c5ccsc5c4=O)cc3)CC2)c1C	-10%	2%	17%	?	-11%	.	.	.	.	-10%	21%	.
C=C(C)C(=O)Nc1cccc(C2=NOC3(C2)C[C@@H](C(N)=O)N(C(=O)c2ccc(OC)cc2)C3)c1 (some centres undefined)	7.9µM*	-7%	?	-6%	.	.	.	?	.	25µM*	35µM*	.
COC(=O)[C@@]1(Cc2ccccc2)[C@H]2c3cc(C(=O)N(C)C)n(Cc4cc(C)n(C)n4)c3C[C@H]2CN1C(=O)c1ccccc1	i	2%	11%	12%	.	.	.	.	.	.	.	.
NNC(=O)c1cc(O)c(O)c(O)c1	3.2µM*	?	0.89µM*	?	0.56µM*	3%	164%	4µM*	5%	8%[114 µM]	-11%[91.9 µM]	.
O=C(O)Cc1ccc(C(=O)CSc2ccccc2)s1	?	-30%	?	-6%	?	-3%	7%	?	8%	.	.	13%
COc1ccc(N2Cc3cccc(C(=O)O)c3C2=O)cc1	14µM*	16µM*	13µM*	?	.	4%	-1%	4µM*	?	25µM*	-32%[91.9 µM]	4.5µM*	BLM inh-2=16µM*
